Experiment [1] has as its system Vero E6 infected with SARS-CoV-2. The experiment is described as follows: morphology score (similarity to uninfected cells); higher = more like uninfected cells. The settings on record: 24 h.
The test system is the same in experiment [2]. The experiment is described as follows: SARS-CoV-2 infection rate relative to infected DMSO; higher = more infection, active = 60 or less. The settings on record: 24 h.

We go through 30 molecules from the supplement of paper PMC13380429.

Turning to `COc1cc2c(cc1OC)-c1c(C)c3ccc(OC)c(OC)c3c[n+]1CC2` [dehydrocorydaline] (10 µM), in experiment [1], the morphology score was 0.0289. Moreover, the SARS-CoV-2 infection rate in experiment [2] was 104% (inactive).
In experiment [1], `O=C(NCCCCCCNC(=O)ON=C1CCCCC1)ON=C1CCCCC1` (10 µM) came in with a morphology score of 0.11. Besides, the SARS-CoV-2 infection rate in experiment [2] was 104% (inactive).
In turn, `O=C(/C=C\n1cnc(-c2cc(C(F)(F)F)cc(C(F)(F)F)c2)n1)N1CC(F)(F)C1` (10 µM) gave a morphology score in experiment [1] of -0.303. Moreover, the SARS-CoV-2 infection rate in experiment [2] is 116% (inactive).
Molecule `Cc1cn([C@H]2C[C@H](N=[N+]=[N-])[C@@H](CO)O2)c(=O)[nH]c1=O` [zidovudine] (10 µM) gave a morphology score in experiment [1] of -0.144. For the same molecule, in experiment [2], the SARS-CoV-2 infection rate was 108% (inactive).
`O=C1CCCCCCCCCCCCCCO1` [oxacyclohexadecan-2-one] (10 µM) returned a morphology score in experiment [1] of -0.0503. For the same molecule, in experiment [2], the SARS-CoV-2 infection rate is 106% (inactive).
`CC(=O)NCC(=O)N[C@H](CCC(=O)O)C(=O)O` [N-acetylglycyl-D-glutamic-acid] (10 µM) returned a morphology score in experiment [1] of 0.127. In addition, the SARS-CoV-2 infection rate in experiment [2] is 98% (inactive).
In turn, `COc1ccc(Cl)cc1NC(=O)Nc1cc(C)nc2ccccc12` (10 µM) showed a morphology score in experiment [1] of 0.148. In addition, the SARS-CoV-2 infection rate in experiment [2] was 96.5% (inactive).
In experiment [1], `CNC(=O)c1c(-c2ccc(F)cc2)oc2cc(N(CCO)S(C)(=O)=O)c(C3CC3)cc12` [nesbuvir] (10 µM) showed a morphology score of 0.111. The SARS-CoV-2 infection rate in experiment [2] was 104% (inactive).
Molecule `COc1cc2c(cc1-c1c(C)noc1C)ncc1[nH]c(=O)n([C@H](C)c3ccccn3)c12` (10 µM) had a morphology score in experiment [1] of -0.154. Besides, the SARS-CoV-2 infection rate in experiment [2] is 112% (inactive).
With `CSc1ccc(C(=O)c2[nH]c(=O)[nH]c2C)cc1` [enoximone] (10 µM), the morphology score in experiment [1] was found to be 0.104. Further, the SARS-CoV-2 infection rate in experiment [2] was 88.5% (inactive).
`CC(=O)N[C@@H](Cc1ccc(O)cc1)C(=O)O` [N-acetyl-tyrosine] (10 µM) yielded a morphology score in experiment [1] of -0.058. Moreover, in experiment [2], the SARS-CoV-2 infection rate is 114% (inactive).
Take `C[C@@H]([C@H](O)c1ccc(O)cc1)N1CCC(Cc2ccccc2)CC1` (racemic) [ifenprodil] (10 µM): in experiment [1], the morphology score was found to be 0.0632. For the same molecule, the SARS-CoV-2 infection rate in experiment [2] was 100% (inactive).
As for `O=C(c1cc2ccccc2o1)N1CCN(Cc2ccccc2)CC1` [befuraline] (10 µM), in experiment [1], the morphology score is -0.00895. Besides, the SARS-CoV-2 infection rate in experiment [2] was 106% (inactive).
For the molecule `COc1ccc2[nH]c3c(-c4cccc5ccccc45)nccc3c2c1` (10 µM), the morphology score in experiment [1] was -0.0282. Besides, the SARS-CoV-2 infection rate in experiment [2] was 111% (inactive).
The matching figures for `C[C@@H]1[C@H](O)[C@@H](C)/C=C/C=C/C=C/C=C/C=C/C=C/C=C/[C@H](O[C@@H]2O[C@H](C)[C@@H](O)[C@H](N)[C@@H]2O)C[C@@H]2O[C@](O)(C[C@@H](O)C[C@@H](O)[C@H](O)CC[C@@H](O)C[C@@H](O)CC(=O)O[C@H]1C)C[C@H](O)[C@H]2C(=O)O` [amphotericin-b] (10 µM): 0.132 and 107% (inactive).
On to `CCCCc1oc2ccc(NS(C)(=O)=O)cc2c1C(=O)c1ccc(OCCCN(CCCC)CCCC)cc1` [dronedarone] (0.833333 µM), for which the morphology score in experiment [1] is -0.0676. In addition, the SARS-CoV-2 infection rate in experiment [2] is 116% (inactive).
In the case of `NC(=O)c1ccc2[nH]ccc2c1` (10 µM), in experiment [1], the morphology score came out at 0.192. Also, the SARS-CoV-2 infection rate in experiment [2] was 87.5% (inactive).
In turn, `Cc1ccc(Oc2ccccc2-c2csc(N=C3NCCCN3)n2)c(C)c1` [abafungin] (10 µM) yielded a morphology score in experiment [1] of 0.0754. Also, the SARS-CoV-2 infection rate in experiment [2] was 100% (inactive).
On the same counts, the results for `CC(C)n1nccc1-c1ncccc1COc1cccc(O)c1C=O` [voxelotor] (10 µM) are 0.188 and 102% (inactive).
In experiment [1], `OCc1cc([C@@H](O)CNCCCCCCOCCOCc2c(Cl)cccc2Cl)ccc1O` [vilanterol] (10 µM) showed a morphology score of 0.0228. Also, in experiment [2], the SARS-CoV-2 infection rate was 111% (inactive).
On to `C[n+]1c2cc(N)ccc2cc2ccc(N)cc21.Nc1ccc2cc3ccc(N)cc3nc2c1` [acriflavine] (0.833333 µM), for which the morphology score in experiment [1] worked out at 0.32. The SARS-CoV-2 infection rate in experiment [2] is 108% (inactive).
For `O=C1NC(=O)c2c1c1c3ccccc3n3c1c1c2c2ccccc2n1C1CCC3O1` (10 µM), the morphology score in experiment [1] was -0.0614. Moreover, the SARS-CoV-2 infection rate in experiment [2] is 108% (inactive).
Consider `N#C/C(=C\c1ccc(O)c(O)c1)C(=O)NCCCCc1ccccc1` (0.833333 µM), for which, in experiment [1], the morphology score stood at 0.167. Besides, the SARS-CoV-2 infection rate in experiment [2] was 89.5% (inactive).
The matching figures for `Cc1ccc(NC(=O)Nc2cc(C(F)(F)F)ccc2F)cc1Nc1ccc2c(c1)NC(=O)/C2=C\c1ccc[nH]1` (10 µM): 0.567 and 51.5% (active).
The matching figures for `O=Nc1c(-c2c(O)[nH]c3cc(Br)ccc23)[nH]c2ccccc12` [GSK-3-inhibitor-IX] (0.833333 µM): -0.0517 and 67% (inactive).
Consider `O=C(Nc1ccccc1)N[C@H]1C[C@H](C(=O)O)Nc2cc(Cl)cc(Cl)c21` (10 µM), for which, in experiment [1], the morphology score was -0.146. Also, in experiment [2], the SARS-CoV-2 infection rate was 106% (inactive).
With `Cc1ccc(-c2cn3c4c(sc3n2)CCCC4)cc1` [pifithrin-cyclic] (10 µM), in experiment [1], the morphology score was -0.115. The SARS-CoV-2 infection rate in experiment [2] was 106% (inactive).
Regarding `CN[C@@H](C)CC1CCCCC1` [propylhexedrine] (10 µM), the morphology score in experiment [1] was -0.0197. For the same molecule, the SARS-CoV-2 infection rate in experiment [2] was 110% (inactive).
Molecule `CC(C)S(=O)(=O)NC[C@H](C)c1ccc(-c2ccc(CCNS(C)(=O)=O)cc2)cc1` [mibampator] (10 µM) registered a morphology score in experiment [1] of 0.146. Further, the SARS-CoV-2 infection rate in experiment [2] was 93% (inactive).
The matching figures for `COC1=C2C[C@@H](C)C[C@H](OC)[C@H](O)[C@@H](C)/C=C(\C)[C@H](OC(N)=O)[C@@H](OC)/C=C\C=C(/C)C(=O)NC(=CC1=O)C2=O` [geldanamycin] (0.833333 µM): -0.177 and 98.5% (inactive).
